Measurements: the supplement of paper PMC12350171
Structures can show the parent of a compound that is named as a salt.

Assays:
Conditions in all cases: 20 µM
[1] = test system: Salmonella enterica typhimurium; assay: growth AUC normalised to DMSO control (fraction of control); higher = less growth inhibition, active = hit call of the paper
How it was run: (§1)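 After two anaerobic passages, pathogens were added at a starting OD578 of 0.01 to pre-reduced mGAM plates holding compound at 20 μM with 1% DMSO; hemin and NAD were supplemented for Haemophilus parainfluenzae. Sealed with breathable membranes, plates were read at OD578 hourly for 24 h, in three biological replicates. The trapezoidal rule, applied up to the exponential-to-stationary transition, gave the growth-curve AUC, which was normalised to DMSO controls on the same plate.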

Shigella flexneri = assay: as above
How it was run: as §1

Vibrio cholerae = assay: as above
How it was run: as §1

[2] = test system: Yersinia pseudotuberculosis; assay: as above
How it was run: as §1

P. vulgatus RND KO = assay: growth AUC normalised to DMSO control (median) (fraction of control); higher = less growth inhibition, active = hit call of the paper
How it was run: (§2)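 Anaerobic growth was tracked hourly at OD578 for 24 h in 96-well plates of mGAM seeded at OD578 0.01 with each approved-drug library compound at 20 μM and 1% DMSO. Strains had first been passaged twice overnight without oxygen. Three biological replicates were run. The reported median is the area under the curve, calculated by the trapezoidal rule on curves truncated at entry into stationary phase and normalised to vehicle wells on the same plate.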

P. vulgatus WT = assay: as above
How it was run: as §2

[3] = test system: S. enterica typhimurium WT; assay: as above
How it was run: as §2

[4] = test system: S. enterica typhimurium tolC KO; assay: as above
How it was run: as §2

Measured: growth AUC normalised to DMSO control
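Wherever growth AUC normalised to DMSO control (median) is given: active when median AUC fell below 0.1.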

CCN(CC)C(C)CN1c2ccccc2Sc2ccccc21 (stereo not drawn) [Ethopropazine hydrochloride]
inactive: [1] 0.972 | Shigella flexneri 0.999 | Vibrio cholerae 0.918 | [2] 0.995 | P. vulgatus RND KO 0.272 | P. vulgatus WT 0.246 | [3] 0.993 | [4] 0.951

CN1CCCN=C1/C=C/c1cccc(O)c1 [Oxantel pamoate]
inactive: [1] 1.01 | Shigella flexneri 1.02 | Vibrio cholerae 1.05 | [2] 1.02 | P. vulgatus RND KO 1.01 | P. vulgatus WT 0.992 | [3] 1.01 | [4] 1.01

COc1cc(C)nc(-n2nc(C)cc2OC)n1 [Epirizole]
inactive: [1] 0.997 | Shigella flexneri 1 | Vibrio cholerae 0.981 | [2] 0.992 | P. vulgatus RND KO 0.979 | P. vulgatus WT 0.999 | [3] 1 | [4] 1.01

Cc1scc2c1N(C(=O)CN1CCN(C)CC1)c1ccccc1NC2=O [Telenzepine dihydrochloride]
inactive: [1] 1.02 | Shigella flexneri 1.01 | Vibrio cholerae 1.01 | [2] 0.993 | P. vulgatus RND KO 0.995 | P. vulgatus WT 0.983 | [3] 1.01 | [4] 0.999

Cc1ccccc1N1C(=O)c2cc(S(N)(=O)=O)c(Cl)cc2NC1C (stereo not drawn) [Metolazone]
inactive: [1] 0.994 | Shigella flexneri 0.984 | Vibrio cholerae 0.996 | [2] 0.991 | P. vulgatus RND KO 0.99 | P. vulgatus WT 1 | [3] 1.02 | [4] 0.997

CC(=O)O[C@@]12CO[C@@H]1C[C@H](O)[C@@]1(C)C(=O)[C@H](O)C3=C(C)[C@@H](OC(=O)[C@H](O)[C@@H](NC(=O)OC(C)(C)C)c4ccccc4)C[C@@](O)([C@@H](OC(=O)c4ccccc4)[C@H]21)C3(C)C [Docetaxel]
inactive: [1] 0.995 | Shigella flexneri 0.982 | Vibrio cholerae 1.07 | [2] 1.04 | P. vulgatus RND KO 0.904 | P. vulgatus WT 0.92 | [3] 1 | [4] 1

COc1cccc(N(C)C(=S)Oc2ccc3c(c2)CCCC3)n1 [Liranaftate]
inactive: [1] 1.02 | Shigella flexneri 1.03 | Vibrio cholerae 1.01 | [2] 1.01 | P. vulgatus RND KO 1.03 | P. vulgatus WT 1.07 | [3] 0.996 | [4] 0.909

CN1C(=O)CC(c2ccccc2)C1=O (stereo not drawn) [Phensuximide]
inactive: [1] 1.01 | Shigella flexneri 1.04 | Vibrio cholerae 1.03 | [2] 1.02 | P. vulgatus RND KO 1.02 | P. vulgatus WT 1.04 | [3] 1 | [4] 0.993

NC12CC3CC(CC(C3)C1)C2 [Adamantamine fumarate]
inactive: [1] 1.02 | Shigella flexneri 1.06 | Vibrio cholerae 1.03 | [2] 1 | P. vulgatus RND KO 1.04 | P. vulgatus WT 1.08 | [3] 0.996 | [4] 0.996

O=C(N[C@H](CO)[C@H](O)c1ccc([N+](=O)[O-])cc1)C(Cl)Cl [Chloramphenicol]
active: [1] 0.00522 | Shigella flexneri 0.0276 | Vibrio cholerae 0.0386 | [2] 0.0352 | P. vulgatus RND KO 0.018 | P. vulgatus WT 0.0107 | [3] 0.00734 | [4] 0.00302

Cc1cc2c(cc1S(N)(=O)=O)S(=O)(=O)CCC2 [Meticrane]
inactive: [1] 1.01 | Shigella flexneri 0.996 | Vibrio cholerae 1.01 | [2] 1.01 | P. vulgatus RND KO 1.03 | P. vulgatus WT 1.01 | [3] 1.02 | [4] 1.01

NCCCCCC(=O)O [Aminocaproic acid]
inactive: [1] 0.999 | Shigella flexneri 1.06 | Vibrio cholerae 1.07 | [2] 1.02 | P. vulgatus RND KO 1.07 | P. vulgatus WT 1.1 | [3] 1.02 | [4] 1

CCN(CC)CCOC(=O)C1(C2CCCCC2)CCCCC1 [Dicyclomine hydrochloride]
inactive: [1] 0.935 | Shigella flexneri 0.978 | Vibrio cholerae 0.889 | [2] 0.98 | P. vulgatus RND KO 1 | P. vulgatus WT 1.02 | [3] 0.999 | [4] 0.933

C#CCN(C)Cc1ccccc1 [Pargyline hydrochloride]
inactive: [1] 0.964 | Shigella flexneri 1.03 | Vibrio cholerae 0.942 | [2] 0.994 | P. vulgatus RND KO 1.01 | P. vulgatus WT 1 | [3] 1 | [4] 1.01

CC(=O)OCC(CCn1cnc2cnc(N)nc21)COC(C)=O [Famciclovir]
inactive: [1] 1.02 | Shigella flexneri 1.01 | Vibrio cholerae 1.04 | [2] 1.01 | P. vulgatus RND KO 1.03 | P. vulgatus WT 1.03 | [3] 1 | [4] 0.976

COC(=O)[C@H]1[C@H]2C[C@@H]3c4[nH]c5cc(OC)ccc5c4CCN3C[C@H]2C[C@@H](OC(=O)c2cc(OC)c(OC)c(OC)c2)[C@@H]1OC [Reserpine]
inactive: [1] 1.02 | Shigella flexneri 1.05 | Vibrio cholerae 1.06 | [2] 1.02 | P. vulgatus RND KO 1.04 | P. vulgatus WT 1.05 | [3] 1.02 | [4] 1

O=C1c2ccccc2S(=O)(=O)N1CCCCN1CCN(c2ncccn2)CC1 [Ipsapirone]
inactive: [1] 0.991 | Shigella flexneri 0.99 | Vibrio cholerae 0.957 | [2] 0.998 | P. vulgatus RND KO 1 | P. vulgatus WT 1.01 | [3] 0.989 | [4] 1.01

CN1CCN(C2=Nc3ccccc3Oc3ccc(Cl)cc32)CC1 [Loxapine succinate]
inactive: [1] 1 | Shigella flexneri 0.992 | Vibrio cholerae 0.907 | [2] 1.01 | P. vulgatus RND KO 0.612 | P. vulgatus WT 0.478 | [3] 1.01 | [4] 0.96

CNCCCC1c2ccccc2C=Cc2ccccc21 [Protriptyline hydrochloride]
inactive: [1] 0.973 | Shigella flexneri 1 | Vibrio cholerae 0.997 | [2] 1 | P. vulgatus RND KO 0.913 | P. vulgatus WT 0.882 | [3] 0.996 | [4] 0.951

CN(C)CCCOc1nn(Cc2ccccc2)c2ccccc12 [Benzydamine hydrochloride]
inactive: [1] 1 | Shigella flexneri 0.958 | Vibrio cholerae 0.892 | [2] 0.991 | P. vulgatus RND KO 0.993 | P. vulgatus WT 1.01 | [3] 0.988 | [4] 0.959

COc1ccc(/C=C/C(=O)Nc2ccccc2C(=O)O)cc1OC [Tranilast]
inactive: [1] 0.999 | Shigella flexneri 0.973 | Vibrio cholerae 0.992 | [2] 1.01 | P. vulgatus RND KO 0.999 | P. vulgatus WT 1.02 | [3] 1.04 | [4] 0.952

Nc1ccc(S(=O)(=O)c2ccc(N)cc2)cc1 [Dapsone]
inactive: [1] 0.982 | Shigella flexneri 0.994 | Vibrio cholerae 0.988 | [2] 1 | P. vulgatus RND KO 1.01 | P. vulgatus WT 1 | [3] 1 | [4] 0.994

CCOC(=O)C1=C(COCCN)NC(C)=C(C(=O)OC)C1c1ccccc1Cl (stereo not drawn) [Amlodipine]
inactive: [1] 0.997 | Shigella flexneri 0.99 | Vibrio cholerae 0.985 | [2] 1.01 | P. vulgatus RND KO 1.02 | P. vulgatus WT 1.02 | [3] 1.02 | [4] 1.01

O=C(O)Cc1ccc(-c2ccccc2)cc1 [Felbinac]
inactive: [1] 1.03 | Shigella flexneri 0.977 | Vibrio cholerae 0.996 | [2] 0.994 | P. vulgatus RND KO 1 | P. vulgatus WT 1.01 | [3] 1.01 | [4] 0.988

CC1Cc2ccccc2N1NC(=O)c1ccc(Cl)c(S(N)(=O)=O)c1 (stereo not drawn) [Indapamide]
inactive: [1] 1 | Shigella flexneri 0.985 | Vibrio cholerae 1.01 | [2] 0.992 | P. vulgatus RND KO 0.999 | P. vulgatus WT 1.02 | [3] 1 | [4] 0.988

C[C@]12C=CC(=O)C=C1CC[C@@H]1[C@@H]2[C@@H](O)C[C@@]2(C)[C@H]1CC[C@]2(O)C(=O)CO [Prednisolone]
inactive: [1] 0.982 | Shigella flexneri 0.96 | Vibrio cholerae 0.971 | [2] 0.994 | P. vulgatus RND KO 0.976 | P. vulgatus WT 0.995 | [3] 0.995 | [4] 0.998

C[C@]12CC[C@H]3C(=CCc4cc(O)ccc43)[C@@H]1CCC2=O [Equilin]
inactive: [1] 1.01 | Shigella flexneri 0.993 | Vibrio cholerae 0.99 | [2] 1.01 | P. vulgatus RND KO 0.993 | P. vulgatus WT 0.991 | [3] 1 | [4] 0.95

CC(=O)Oc1ccccc1C(=O)Oc1ccccc1C(=O)O [Acetylsalicylsalicylic acid]
inactive: [1] 0.997 | Shigella flexneri 0.973 | Vibrio cholerae 0.983 | [2] 0.932 | P. vulgatus RND KO 0.998 | P. vulgatus WT 1.04 | [3] 0.999 | [4] 0.997

Cc1cc(C(=O)NNCc2ccccc2)no1 [Isocarboxazid]
inactive: [1] 0.994 | Shigella flexneri 1.02 | Vibrio cholerae 1.03 | [2] 0.996 | P. vulgatus RND KO 1.05 | P. vulgatus WT 1.05 | [3] 0.998 | [4] 0.993

NS(=O)(=O)c1cc2c(cc1Cl)NCNS2(=O)=O [Hydrochlorothiazide]
inactive: [1] 1.02 | Shigella flexneri 0.994 | Vibrio cholerae 1.05 | [2] 1.01 | P. vulgatus RND KO 0.981 | P. vulgatus WT 0.997 | [3] 0.996 | [4] 1.02

O=C(O)COCCN1CCN(C(c2ccccc2)c2ccc(Cl)cc2)CC1 (stereo not drawn) [Cetirizine dihydrochloride]
inactive: [1] 1 | Shigella flexneri 0.994 | Vibrio cholerae 0.988 | [2] 0.981 | P. vulgatus RND KO 1 | P. vulgatus WT 1.01 | [3] 1.01 | [4] 0.994
